A selection: hits, their analogues and other compounds. The true share with any hit is near 2.2%.
MEX-5 binding: C. elegans MEX-5 TCR-2 RNA binding activity | Q9XUB2 | MEX-5/FITC-TCR2 RNA binding, fluorescence polarization; stronger effect = lower value | activity score (negative = inhibition of binding), % at 10 µM | 0.38% of 300,000 active;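 active = inhibition past about -25% in most replicates, and total fluorescence under double the plate's negative control median, limit read from the data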;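 also: 0% = DMSO and -100% = 5 µM competing unlabeled TCR2 RNA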
GASC-1 inh: blocks human GASC-1 demethylase activity; inhibition, % at 2.35 µM; GST-JMJD2C(1-420) H3K9me3 demethylation, DELFIA europium; Q9H3R0; 0.069% of 330,000 active;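 active = more than half of a compound's replicate wells show inhibition beyond 50%, single wells judged on their own value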;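 also: signal counts dimethyl H3K9 product captured on neutravidin plate; 0% = median of DMSO wells and 100% = 0.3 times that DMSO median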
Target sequence (Q9H3R0 1-420 limits assumed): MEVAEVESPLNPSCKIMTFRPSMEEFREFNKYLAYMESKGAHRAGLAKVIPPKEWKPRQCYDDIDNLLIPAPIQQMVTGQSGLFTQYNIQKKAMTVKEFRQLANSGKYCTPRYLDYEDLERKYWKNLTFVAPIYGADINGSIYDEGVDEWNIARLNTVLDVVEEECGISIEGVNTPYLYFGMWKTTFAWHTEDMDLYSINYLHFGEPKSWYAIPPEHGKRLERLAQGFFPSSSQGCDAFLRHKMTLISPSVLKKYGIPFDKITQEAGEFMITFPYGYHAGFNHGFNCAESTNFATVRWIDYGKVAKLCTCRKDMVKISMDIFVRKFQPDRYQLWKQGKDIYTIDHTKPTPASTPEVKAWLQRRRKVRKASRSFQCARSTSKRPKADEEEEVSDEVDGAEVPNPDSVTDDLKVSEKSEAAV
V-ATPase pHluor: yeast V-ATPase proton transport regulation by pHLuorin | S. cerevisiae, pHLuorin cytosolic pH fluorescence | response, % at 10 µM | 0.37% of 350,000 active | AID 504577; in the data active = response mostly above about 7.3%, no sharp cut-off; inactive = mostly below about 5.4%; also: actives read high
m5-HT2A agonist: agonists of mouse serotonin 5-HT2A receptor (HTR2A) | CHO-K1 mHTR2A beta-arrestin complementation, luminescence; percent of 30 µM serotonin response | AID 624169 | 0.66% of 360,000 active | activation, % at 7.6 µM;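 active = activation above a run cutoff, the mean activation of all tested compounds plus 3 SD, cut at about 14% in these data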;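 also: 0% = plate median of compound wells and 100% = 30 µM serotonin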
Exocytosis inh: lytic granule exocytosis inhibition | AID 651702 | TALL-104 LAMP-1 surface exposure, flow cytometry; cells stimulated with thapsigargin and PMA | inhibition, % at 10 µM | 0.66% of 360,000 active;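 active = inhibition above about 55%, limit read from the data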
VLA-4 inh: inhibition in a human VLA-4 binding assay; VLA-4 expressing cells, ligand binding flow cytometry; inhibition, % (about 7 µM as worked out from the volumes in the protocol); 0.2% of 330,000 active; AID 2557; in the data active = inhibition above about 50%
Active calls of the source: *; i = inactive; · = no result shown; ! = a repeat was not active.

SMILES	MEX-5 binding	GASC-1 inh	V-ATPase pHluor	m5-HT2A agonist	Exocytosis inh	VLA-4 inh
O=C1C(Cl)=C(NCCN2CCCCC2)C(=O)c2ccccc21	-4	34	-1	-2	56*	5
N#Cc1ccc(NC(=O)Nc2cccc(C#N)c2)cc1	3	1	-1	-1	34	3
Cc1ncc(/C=C2\C(=O)Nc3ccccc32)[nH]1	-40*	-4	-2	·	·	-13
CC(/C=N\NC(=O)c1ccc2c(c1)OCO2)c1ccccc1 (centres undefined)	2	5	-2	-5	3	-1
COc1ccc(/C=N/NC(=O)c2cccc([N+](=O)[O-])c2)cc1OC(=O)c1ccccc1	0	2	-2	-9	0	12
CC1(Br)C(Sc2ccccc2[N+](=O)[O-])=Nc2ccccc21 (centres undefined)	·	·	·	-7	72*	·
O=C(NC1CCc2ccccc21)c1cc(COc2cncc(Cl)c2)on1 (centres undefined)	-1	60*	-1	4	4	-2
C/C(CCc1oc2c(Br)cc(Br)cc2c1-c1ccc(C)o1)=N\O	2	4	-1	5	83*	-8
O=C(O)C1CCCCC1C(=O)Nc1ccc(S(=O)(=O)N2CCOCC2)cc1 (centres undefined)	·	·	4	-4	2	·
CC(C)c1ccc(OCC(=O)Nc2c3c(nn2C(C)(C)C)CS(=O)(=O)C3)cc1	2	-5	-5	-2	-3	38
Cc1ccc(-c2ccc(/C=N/NC(N)=S)o2)cc1	1	1	3	-3	103*	-7
CCOc1ccc2nc3cc(NCc4ccc(OC)cc4)ccc3c(N)c2c1	-33*	-10	-2	-12	34	i
CCOC(=O)C1=C2NC(=O)c3ccccc3N2C(=O)C1	-31*	-15	4	1	-1	0
COc1ccccc1N1CCN(C(=O)c2ccc(-c3nc4ccccc4s3)o2)CC1	·	·	1	-6	0	-4
Cc1cc(C)c(S(=O)(=O)c2ccccc2Cl)c(=O)[nH]1	-1	3	-4	-2	-9	13
CC(C)(C)C1CC=C2C(C#N)=C(N)C(C#N)(C#N)C(c3cccs3)C2C1 (centres undefined)	-41*	-2	·	·	·	13
C/C(=N\Nc1ccc(Cl)c(C(=O)O)c1)c1ccc[nH]1	-38*	5	0	4	7	8
Cc1nc(S/C(=C/c2ccc(-c3ccc(C(=O)O)cc3)o2)C(=O)O)n[nH]1	-80*	9	-1	-2	0	-7
O=C(NC1CCCCC1)c1nc(C2CCNCC2)oc1-c1ccccc1	·	·	·	-2	-8	·
Cc1ccc(N=c2ssnc2Cl)cc1	0	-2	4	3	95*	9
CC(=O)c1ccc(-c2ccc(/C=C(/Sc3n[nH]c(C)n3)C(=O)O)o2)cc1	-35*	0	1	-2	-2	-8
C[C@H](NC(N)=O)C(=O)Nc1ccc(N2CCOCC2)c(S(=O)(=O)Nc2ccc(Cl)cc2)c1	·	·	7	-6	-4	1
Cc1ccc(CN2CCC(n3nccc3NC(=O)c3ccccc3C)CC2)o1	-4	7	5	-6	0	3
Cc1ccc2nc(C)cc(Nc3ccc([N+](=O)[O-])cc3)c2c1	-4	-22	0	0	83*	-7
CN1CCC(N2CCN(C3CN(Cc4cn(Cc5cccc(C(F)(F)F)c5)nn4)S(=O)(=O)C3)CC2)CC1 (centres undefined)	·	·	·	7	5	·
SMILES	MEX-5 binding	GASC-1 inh	V-ATPase pHluor	m5-HT2A agonist	Exocytosis inh	VLA-4 inh
C(=C\c1nccc2c1[nH]c1ccccc12)/c1ccccc1	-1	-4	3	-1	43	0
Nc1ccc2c(c1)C/C(=C/c1ccco1)C2=O	-45*	-7	0	-1	0	-116
Cc1n[nH]c(=S)c2nn(-c3cccc(Cl)c3)c(C)c12	-32*	-2	·	·	·	·
COc1cc(N=c2ssnc2Cl)c(OC)cc1Cl	1	5	0	-6	99*!	3
CC(C)NC(=O)N(C)C[C@H]1Oc2ccc(NC(=O)c3ccncc3)cc2C(=O)N([C@H](C)CO)C[C@@H]1C	·	-9	3	6	-2	21
Cc1cc(C)c(O)c(-c2cc(C(=O)NCCc3ccc(S(N)(=O)=O)cc3)[nH]n2)c1	2	-1	2	-7	63*	5
COc1ccc2c(c1)c(=O)oc1cc(OCC(=O)NC3CCCCC3)ccc12	-1	-7	4	7	-2	1
CNC(CC(=O)c1ccc([N+](=O)[O-])cc1)C(Cl)(Cl)Cl (centres undefined)	·	4	69*	1	6	-457
CC(=O)N(C)C1=C(N2CCOCC2)C(=O)c2ccccc2C1=O	-3	99*	1	7	12	10
Cc1cc2c(cc1C)-c1c(ssc1=Nc1ccc(S(N)(=O)=O)cc1)C(C)(C)N2	2	6	-1	-4	67*	4
CCOC(=O)Nc1ccc2c(c1)N(C(=O)CN(CC)CC)c1ccccc1CC2	-2	0	-3	0	3	-4
COc1cccc(=O)c2c(C)oc(C)c12	-71*	9	-2	-4	1	3
CCN1C/C(=C/c2cccc([N+](=O)[O-])c2)C(=O)/C(=C/c2cccc([N+](=O)[O-])c2)C1	·	-7	3	5	64*	39
Cc1cc(O)c(Oc2cc(C)cc(O)c2O)c(O)c1	-49*	-1	2	4	4	12
O=c1c(Br)ccc(Br)cc1Br	·	·	62*	3	46	·
O=C(NCC1CCN(S(=O)(=O)c2ccccc2)CC1)Nc1ccccc1	-1	15	-4	5	-5	6
COc1ccc(CCN2C(=O)CSC2=Nc2ccc(C)cc2C)cc1OC	0	-25	6	2	-2	28
N#CC1=C(N)C(C#N)(C#N)[C@H](c2ccoc2)[C@H]2CN(Cc3ccccc3)CC=C12	-46*	7	2	-4	-3	-19
CNC(=O)c1c(NC(=O)c2ccc(S(=O)(=O)N3CCCC3)cc2)sc2c1CCN(C(C)C)C2	-1	-5	·	·	·	-63
Cc1ccc(NC(=O)c2sc3nc(C)nc(N4CCN(c5ccccn5)CC4)c3c2C)c(C)c1	·	-14	-2	-1	-3	7
CC(=O)OCC(OC(C)=O)C(OC(C)=O)C(OC(C)=O)C(=O)Nc1cccc(C)c1 (centres undefined)	2	4	-1	3	9	5
COc1ccc(OC)c(/C=c2\sc3nc(-c4cccs4)nn3c2=O)c1	-51*	3	7	-3	4	43
CCOc1ccc(/C=N/NC(=O)Cc2csc(Nc3cccc(C(F)(F)F)c3)n2)c(OCC)c1	0	-3	-5	-2	68*	-1

Source: PubChem BioAssay
